# Values joined by “and” are separate entries in the source; they are usually repeats but may differ in a detail not shown here. Equal entries are not always repeated. Results filed as inconclusive are left out. Active and inactive are the calls of the source. Unless noted, the call rests on the fitted dose curve; in most records, active means well fitted inhibition curve with a large enough effect; inconclusive means small, poorly fitted or top-dose-only effect; inactive means no such curve, though single readings can be large or run the other way.
# What was measured:
# [1] = biological target: Estrogen receptor (Homo sapiens) (UniProt P03372); assay: qHTS assay for small molecule antagonists of estrogen receptor alpha signaling (AID 588513; active means well fitted curve in the direction sought with a large enough effect in the signal ratio, with a control signal flat, not every such curve was filed as active; the % refers to the signal ratio; further: on the % scale 0 is the no-effect control and ±100 the full control effect)
# Sequence of Estrogen receptor (Homo sapiens) (P03372 whole entry, looked up): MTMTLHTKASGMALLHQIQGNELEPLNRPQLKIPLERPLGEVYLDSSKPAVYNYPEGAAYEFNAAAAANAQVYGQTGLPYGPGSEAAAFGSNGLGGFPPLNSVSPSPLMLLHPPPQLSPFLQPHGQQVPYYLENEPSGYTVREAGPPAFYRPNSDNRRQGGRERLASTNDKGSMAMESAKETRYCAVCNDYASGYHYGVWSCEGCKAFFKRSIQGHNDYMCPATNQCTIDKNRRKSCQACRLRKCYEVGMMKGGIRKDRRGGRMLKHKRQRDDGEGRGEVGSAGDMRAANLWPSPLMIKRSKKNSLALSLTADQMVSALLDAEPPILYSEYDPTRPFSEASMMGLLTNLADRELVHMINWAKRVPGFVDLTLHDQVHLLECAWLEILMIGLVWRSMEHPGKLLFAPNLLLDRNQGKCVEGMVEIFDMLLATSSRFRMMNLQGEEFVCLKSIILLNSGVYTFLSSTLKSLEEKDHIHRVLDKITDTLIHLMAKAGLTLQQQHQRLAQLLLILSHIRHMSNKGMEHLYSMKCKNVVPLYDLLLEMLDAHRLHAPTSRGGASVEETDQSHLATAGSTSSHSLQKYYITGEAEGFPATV
# Summary of the method: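 ER-alpha-UAS-bla GripTite HEK 293 cells in medium with 2% charcoal/dextran-treated FBS were preincubated 4 h at 37 C, dosed with compound (1:2 titration), stimulated with 0.5nM 17-beta-estradiol for 18 h, then read by CCF4 beta-lactamase fluorescence.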
# [2] = biological target: Estrogen receptor (Homo sapiens) (UniProt P03372); assay: qHTS assay for small molecule agonists of estrogen receptor alpha signaling (AID 588514; calls by dose curve;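 further: 0% = vehicle only and 100% = reference agonist; nearly all actives have a fitted effect of over 70% in size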)
# Summary of the method: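 Efficacy is expressed against 20 nM 17-beta-estradiol (100%) and DMSO basal (0%); EC50 from Hill equation. Assay: beta-lactamase reporter in ER-alpha-UAS-bla HEK 293 cells, 18 h compound incubation, CCF4 detection.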
# [3] = qHTS assay for small molecule antagonists of peroxisome proliferator-activated receptor delta signaling (AID 588535; active means well fitted inhibition curve with a large enough effect in the signal ratio, with a control signal flat, not every such curve was filed as active; the % refers to the signal ratio;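 on max response: cells co-treated with a PPAR-delta agonist as stimulator during compound exposure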); conditions: HEK293T PPARd-UAS-bla, beta-lactamase FRET ratio, 18 h; 460 nm channel
# Summary of the method: (§1)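 Fluorescence from CCF4-loaded GeneBLAzer PPAR-delta-UAS-bla HEK293T cells (2 hrs RT loading) quantified reporter inhibition after an 18 hr, 37 C compound exposure across a titration.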
# [4] = biological target: Peroxisome proliferator-activated receptor delta (Homo sapiens) (UniProt Q03181); assay: as above
# Sequence of Peroxisome proliferator-activated receptor delta (Homo sapiens) (Q03181 whole entry, looked up): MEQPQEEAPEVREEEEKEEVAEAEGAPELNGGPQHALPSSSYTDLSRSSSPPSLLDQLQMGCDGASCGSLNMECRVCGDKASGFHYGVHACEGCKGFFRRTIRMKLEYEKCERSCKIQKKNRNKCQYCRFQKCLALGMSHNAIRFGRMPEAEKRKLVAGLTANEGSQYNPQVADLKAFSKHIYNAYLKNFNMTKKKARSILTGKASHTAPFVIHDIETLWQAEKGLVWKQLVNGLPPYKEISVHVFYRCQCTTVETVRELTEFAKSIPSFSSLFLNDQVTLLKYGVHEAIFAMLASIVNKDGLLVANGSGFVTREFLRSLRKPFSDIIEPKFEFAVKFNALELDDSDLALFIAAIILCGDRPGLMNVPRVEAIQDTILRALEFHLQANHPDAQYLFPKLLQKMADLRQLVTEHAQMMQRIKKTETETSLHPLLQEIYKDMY
# Summary of the method: as §1
# [5] = biological target: Vitamin D3 receptor (Homo sapiens) (UniProt P11473); assay: qHTS assay for small molecule antagonists of vitamin D receptor signaling (AID 588541; calls by dose curve;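 further: receptor activated by calcitriol during compound treatment; series mostly up to about 77 µM; on the % scale 0 is the no-effect control and ±100 the full control effect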)
# Sequence of Vitamin D3 receptor (Homo sapiens) (P11473 whole entry, looked up): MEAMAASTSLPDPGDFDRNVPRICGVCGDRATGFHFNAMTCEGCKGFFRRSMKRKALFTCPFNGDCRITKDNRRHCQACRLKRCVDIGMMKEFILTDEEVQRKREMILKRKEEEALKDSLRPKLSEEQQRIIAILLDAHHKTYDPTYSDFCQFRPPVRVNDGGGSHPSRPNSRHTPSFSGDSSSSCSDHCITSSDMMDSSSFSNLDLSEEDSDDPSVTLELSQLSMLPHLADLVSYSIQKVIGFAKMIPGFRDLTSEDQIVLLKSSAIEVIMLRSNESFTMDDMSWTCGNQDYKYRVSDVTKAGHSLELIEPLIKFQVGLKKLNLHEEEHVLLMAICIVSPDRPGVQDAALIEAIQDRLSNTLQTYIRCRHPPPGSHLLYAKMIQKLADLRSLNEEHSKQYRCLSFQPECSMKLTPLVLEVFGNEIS
# Summary of the method: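 VDR-UAS-bla HEK293T cells in 2% charcoal-stripped FBS were stimulated with 1-alpha,25-dihydroxyvitamin D3 (3 nM final) plus compound for 16 h at 37 C. The beta-lactamase CCF4 readout was normalized to 50 nM agonist and DMSO, and Hill fits gave IC50.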
# [6] = biological target: Vitamin D3 receptor (Homo sapiens) (UniProt P11473); assay: qHTS assay for small molecule agonists of vitamin D receptor signaling (AID 588543; calls by dose curve;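 further: 0% = DMSO basal and 100% = reference agonist control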)
# Summary of the method: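 GeneBLAzer VDR-UAS-bla HEK293T cells in 2% charcoal-stripped FBS medium were dosed with compound titrations for 16 h at 37 °C; CCF4 β-lactamase readout (405 nm ex, 460/530 nm em). EC50 and efficacy from Hill fits, normalized to 50 nM calcitriol (100%) and DMSO (0%).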
# [7] = qHTS assay for small molecule agonists of retinoid X receptor alpha signaling (AID 588544; calls by dose curve;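 on activation: 0% = DMSO basal wells and 100% = reference agonist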); conditions: HEK293T RXRa-UAS-bla, beta-lactamase reporter, 18 h; 530 nm emission
# [8] = biological target: Retinoic acid receptor RXR-alpha (Homo sapiens) (UniProt P19793); assay: as above
# Sequence of Retinoic acid receptor RXR-alpha (Homo sapiens) (P19793 whole entry, looked up): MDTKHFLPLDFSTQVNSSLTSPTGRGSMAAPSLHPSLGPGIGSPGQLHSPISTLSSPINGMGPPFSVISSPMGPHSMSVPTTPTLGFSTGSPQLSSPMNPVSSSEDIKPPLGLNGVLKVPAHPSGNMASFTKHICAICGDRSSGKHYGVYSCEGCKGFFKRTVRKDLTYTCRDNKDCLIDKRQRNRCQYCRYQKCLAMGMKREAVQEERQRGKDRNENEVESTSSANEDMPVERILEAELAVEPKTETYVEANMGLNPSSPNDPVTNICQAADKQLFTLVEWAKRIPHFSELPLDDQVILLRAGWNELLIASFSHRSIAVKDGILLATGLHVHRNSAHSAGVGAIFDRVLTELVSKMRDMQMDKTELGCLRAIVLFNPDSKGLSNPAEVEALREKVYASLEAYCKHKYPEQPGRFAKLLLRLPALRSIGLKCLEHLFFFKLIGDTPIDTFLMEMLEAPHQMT
# [9] = qHTS assay for small molecule antagonists of retinoid X receptor alpha signaling (AID 588546; active means well fitted inhibition curve with a large enough effect in the signal ratio, with a control signal flat, not every such curve was filed as active; the % refers to the signal ratio;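 further: cells stimulated with 9-cis-retinoic acid as agonist; on the % scale 0 is the no-effect control and ±100 the full control effect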); conditions: HEK293T RXRa-UAS-bla, beta-lactamase ratio, antagonist mode; measured here: W530 green channel, cytotoxicity proxy
# Summary of the method: (§2)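 Beta-lactamase reporter inhibition, read as CCF4 fluorescence ratio (ex 405, em 460/530 nm) after 2 h at RT. HEK293T UAS-bla cells, 2500/well, were stimulated with 9-cis-RA at 500 or 100 nM final alongside test compound for 18 h at 37 C.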
# [10] = biological target: Retinoic acid receptor RXR-alpha (Homo sapiens) (UniProt P19793); assay: as above; conditions: HEK293T RXRa-UAS-bla, beta-lactamase ratio, antagonist mode
# Summary of the method: as §2
# [11] = biological target: Thyroid hormone receptor beta (Homo sapiens) (UniProt P10828); assay: qHTS assay for small molecule antagonists of thyroid hormone receptor beta signaling (AID 588547; active means well fitted inhibition curve with a large enough effect in the signal ratio, with a control signal flat, not every such curve was filed as active; the % refers to the signal ratio;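 further: cells stimulated with 0.4 nM T3 agonist during compound exposure; series mostly up to about 77 µM; on the % scale 0 is the no-effect control and ±100 the full control effect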); conditions: TR-UAS-bla HEK293, beta-lactamase ratio, antagonist mode, 18 h
# Sequence of Thyroid hormone receptor beta (Homo sapiens) (P10828 whole entry, looked up): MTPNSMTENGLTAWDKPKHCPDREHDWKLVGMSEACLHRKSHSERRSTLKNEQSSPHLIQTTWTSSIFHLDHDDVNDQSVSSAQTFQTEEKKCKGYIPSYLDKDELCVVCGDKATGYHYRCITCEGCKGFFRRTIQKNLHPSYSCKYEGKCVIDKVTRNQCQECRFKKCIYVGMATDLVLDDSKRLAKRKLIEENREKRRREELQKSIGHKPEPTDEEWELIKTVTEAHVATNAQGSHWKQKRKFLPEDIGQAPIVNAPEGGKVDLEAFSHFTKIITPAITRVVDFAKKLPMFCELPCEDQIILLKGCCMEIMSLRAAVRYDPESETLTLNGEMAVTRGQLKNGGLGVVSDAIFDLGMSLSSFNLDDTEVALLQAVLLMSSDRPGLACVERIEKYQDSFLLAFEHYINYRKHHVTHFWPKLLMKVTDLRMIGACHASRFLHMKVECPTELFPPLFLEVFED
# Summary of the method: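 TR-UAS-bla GripTite HEK293 cells in 2% charcoal/dextran FBS medium; compounds 0.59 nM to 92 uM with T3 at 0.4nM final, 18 h at 37 C. Beta-lactamase read by CCF4 fluorescence (460/530 nm); Hill fits gave IC50 and efficacy.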
# [12] = qHTS assay for small molecule agonists of the antioxidant response element (ARE) signaling pathway (AID 651741; active means well fitted activation curve with a large enough effect in the signal ratio; the % refers to the signal ratio; further: % of control where 0% means no effect)
# Summary of the method: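 Stably integrated ARE-beta-lactamase reporter HepG2 cells; 16 h compound incubation, 37 C; LiveBLAzer FRET substrate 2 h at room temperature; fluorescence intensity.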
# [13] = qHTS assay for small molecule activators of the p53 signaling pathway (AID 651743; active means well fitted activation curve with a large enough effect in the signal ratio, not every such curve was filed as active; the % refers to the signal ratio; further: series mostly up to about 92 µM; % of control where 0% means no effect); conditions: HCT-116 p53RE-bla, beta-lactamase FRET ratio, 16 h; activation: stronger effect = higher value
# Summary of the method: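 Following 16 hours of compound exposure at 37 C, HCT-116 cells bearing the p53RE-bla reporter were loaded with LiveBLAzer B/G FRET substrate for 2 hours at room temperature and fluorescence intensity was recorded.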
# [14] = biological target: Tumor necrosis factor (Homo sapiens) (UniProt P01375); assay: qHTS assay to identify small molecules that stimulate Tumor Necrosis Factor-alpha (TNF-alpha) secretion (AID 651757; active means well fitted curve in the direction sought with a large enough effect in the signal ratio; the % refers to the signal ratio; further: 0% is about no effect)
# Sequence of Tumor necrosis factor (Homo sapiens) (P01375 whole entry, looked up): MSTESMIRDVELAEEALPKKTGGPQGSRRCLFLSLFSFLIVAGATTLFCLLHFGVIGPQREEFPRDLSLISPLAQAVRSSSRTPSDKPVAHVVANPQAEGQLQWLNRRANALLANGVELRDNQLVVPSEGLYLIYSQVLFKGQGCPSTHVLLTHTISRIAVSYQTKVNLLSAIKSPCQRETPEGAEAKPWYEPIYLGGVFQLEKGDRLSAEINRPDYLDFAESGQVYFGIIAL
# Summary of the method: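 Human monocytic THP-1 cells are plated, treated with compound and held at 37 C for 17 hrs. Labeled anti-TNF-alpha antibody mixture is then added; after 3 hr at room temperature, TR-FRET signal reports secreted TNF-alpha.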
# [15] = qHTS assay for small molecule activators of the human pregnane X receptor (PXR) signaling pathway (AID 720659; call rule not given here; further: 0% is about no effect)
# [16] = biological target: Cytochrome P450 2D6 (Homo sapiens) (UniProt P10635); assay: qHTS Assay for Inhibitors and Substrates of Cytochrome P450 2D6 (AID 891); further: nearly all actives have a fitted effect of over 60% in size; further: potency means the concentration at half of the fitted maximal effect
# Sequence of Cytochrome P450 2D6 (Homo sapiens) (P10635 whole entry, looked up): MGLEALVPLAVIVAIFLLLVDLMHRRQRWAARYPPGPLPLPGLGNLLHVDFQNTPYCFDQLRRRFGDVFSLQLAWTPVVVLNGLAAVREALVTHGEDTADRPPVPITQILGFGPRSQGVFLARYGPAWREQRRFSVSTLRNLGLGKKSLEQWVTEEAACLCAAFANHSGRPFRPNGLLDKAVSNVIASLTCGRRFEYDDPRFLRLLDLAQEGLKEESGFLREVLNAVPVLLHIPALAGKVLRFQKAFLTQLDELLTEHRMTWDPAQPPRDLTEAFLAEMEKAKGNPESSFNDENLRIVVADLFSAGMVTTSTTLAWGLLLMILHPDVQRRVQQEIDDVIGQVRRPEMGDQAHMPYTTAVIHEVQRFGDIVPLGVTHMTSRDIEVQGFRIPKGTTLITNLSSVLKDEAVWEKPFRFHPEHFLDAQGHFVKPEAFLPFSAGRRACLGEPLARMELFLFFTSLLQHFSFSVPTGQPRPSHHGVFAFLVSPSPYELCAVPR
# Summary of the method: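 Luminescent read-out of luciferin formed by 5 nM human CYP2D6 demethylating 30 uM Luciferin-ME EGE (Km level) over 60 min at room temperature after NADPH regeneration addition. Data normalized to full inhibition by 1.43 uM quinidine.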
# [17] = biological target: Cytochrome P450 2C9 (Homo sapiens) (UniProt P11712); assay: qHTS Assay for Inhibitors and Substrates of Cytochrome P450 2C9 (AID 883); further: potency means the concentration at half of the fitted maximal effect; nearly all actives have a fitted effect of over 60% in size
# Sequence of Cytochrome P450 2C9 (Homo sapiens) (P11712 whole entry, looked up): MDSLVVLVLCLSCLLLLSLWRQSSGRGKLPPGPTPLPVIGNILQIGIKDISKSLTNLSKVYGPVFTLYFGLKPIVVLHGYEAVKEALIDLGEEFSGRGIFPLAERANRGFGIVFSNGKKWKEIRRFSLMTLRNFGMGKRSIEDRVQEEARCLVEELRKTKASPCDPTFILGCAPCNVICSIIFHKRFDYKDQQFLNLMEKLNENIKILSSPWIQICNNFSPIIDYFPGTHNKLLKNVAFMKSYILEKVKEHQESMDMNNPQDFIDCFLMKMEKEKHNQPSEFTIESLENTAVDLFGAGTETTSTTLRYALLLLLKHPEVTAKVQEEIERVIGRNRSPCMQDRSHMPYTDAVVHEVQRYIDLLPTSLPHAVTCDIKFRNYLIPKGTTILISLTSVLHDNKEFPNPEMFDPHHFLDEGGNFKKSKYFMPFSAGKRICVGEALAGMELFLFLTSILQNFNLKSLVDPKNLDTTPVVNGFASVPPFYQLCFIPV
# Summary of the method: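 Human CYP2C9 (10nM) with Luciferin-H at 100uM (its KM) in 25mM KPO4; compound preincubated 10 min at 37C, then NADPH regeneration for 60 min at 37C. Luciferin read by luminescence after detection reagent; normalized to 57uM sulphaphenazole as full inhibition.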
# [18] = biological target: Glucocorticoid receptor (Homo sapiens) (UniProt P04150); assay: qHTS assay for small molecule agonists of glucocorticoid receptor signaling (AID 588532; active means well fitted curve in the direction sought with a large enough effect in the signal ratio, with a control signal flat; the % refers to the signal ratio;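 further: 100% = dexamethasone at 0.1 µM and 0% = DMSO only wells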); conditions: HeLa MMTV-bla, beta-lactamase ratio, agonist, 18 h; stronger effect = higher value; percent of dexamethasone control, DMSO zero
# Sequence of Glucocorticoid receptor (Homo sapiens) (P04150 whole entry, looked up): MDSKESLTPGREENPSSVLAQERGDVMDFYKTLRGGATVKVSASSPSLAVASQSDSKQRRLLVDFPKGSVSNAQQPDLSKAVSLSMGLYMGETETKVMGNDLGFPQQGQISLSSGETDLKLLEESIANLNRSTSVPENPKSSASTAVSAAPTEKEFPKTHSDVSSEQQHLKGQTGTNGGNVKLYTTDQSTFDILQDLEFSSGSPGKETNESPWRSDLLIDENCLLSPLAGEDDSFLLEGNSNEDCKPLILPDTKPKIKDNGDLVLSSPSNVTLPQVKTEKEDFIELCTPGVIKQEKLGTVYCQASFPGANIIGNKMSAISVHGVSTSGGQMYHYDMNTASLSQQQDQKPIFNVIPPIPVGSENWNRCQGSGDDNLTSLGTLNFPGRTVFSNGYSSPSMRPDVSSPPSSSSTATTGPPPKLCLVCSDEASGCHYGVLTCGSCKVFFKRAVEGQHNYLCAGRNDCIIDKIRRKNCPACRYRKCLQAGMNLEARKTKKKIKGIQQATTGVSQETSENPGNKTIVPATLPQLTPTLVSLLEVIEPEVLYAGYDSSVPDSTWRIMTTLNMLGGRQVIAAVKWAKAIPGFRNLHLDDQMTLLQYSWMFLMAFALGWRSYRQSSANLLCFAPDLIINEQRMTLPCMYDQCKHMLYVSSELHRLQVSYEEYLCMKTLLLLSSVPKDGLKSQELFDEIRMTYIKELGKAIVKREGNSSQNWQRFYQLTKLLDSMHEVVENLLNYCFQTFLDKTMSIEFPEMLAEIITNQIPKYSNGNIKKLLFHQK
# Summary of the method: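 MMTV-bla HeLa beta-lactamase reporter cells in 1% charcoal/dextran FBS medium, compounds up to 92 uM for 18 h at 37 C, CCF4 readout; normalized to 0.1 uM dexamethasone (100%), EC50 and efficacy from Hill fits.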
# [19] = biological target: Glucocorticoid receptor (Homo sapiens) (UniProt P04150); assay: qHTS assay for small molecule antagonists of glucocorticoid receptor signaling (AID 588533; active means well fitted inhibition curve with a large enough effect in the signal ratio, with a control signal flat, not every such curve was filed as active; the % refers to the signal ratio; further: on the % scale 0 is the no-effect control and ±100 the full control effect)
# Summary of the method: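 Antagonist-mode qHTS: compound titrations added to GRE-bla HeLa cells, then dexamethasone 2 nM final; 18 h, 37 C. CCF4 FRET fluorescence normalized to dexamethasone and DMSO; IC50 from Hill fit.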
smiles,measurement,setting,value
CN1[C@H]2CC(OC(=O)[C@H](CO)c3ccccc3)C[C@H]1[C@H]1O[C@H]12 (stereo partly drawn),Potency,[1],inactive
same,outcome,[2],inactive
same,max response,[3],-6.66% and 15.5%
same,outcome,[4],inactive
same,Potency,[5],inactive
same,outcome,[6],inactive
same,max response,[7],3.87% and -2.7%
same,outcome,[8],inactive
same,max response,[9],-12.3% and -10.2%
same,max response,[10],-1.24% (inactive) and 3.3% (inactive)
same,activity change % (negative = inhibition),[11],-22.7% (inactive) and -1.59% (inactive)
same,Potency,[12],inactive
same,activation,[13],-1.86% (inactive) and -3.02% (inactive)
same,outcome,[14],inactive
same,outcome,[15],inactive
CC(C)C[C@@H](CC(=O)N[C@@H](CCC(=O)O)CC(=O)O)NC(=O)[C@@H]1CNCC[C@H]1NC(=O)C[C@@H](NC(=O)C[C@H](Cc1c[nH]c2ccccc12)NC(=O)[C@@H]1CNCC[C@H]1N)C(C)C,Potency,[16],inactive
CC(C)c1cccc2c([Si](C)(C)C)c3c(nc12)-c1cccc(=O)n1C3,Potency,[17],2 µM (active)
C=CC(=O)OCC(CO)(COC(=O)C=C)COC(=O)C=C,activation,[18],-3.48% (inactive) and -11.6% (inactive)
same,outcome,[14],inactive
CCC/C=C(\CCC)C(NS(=O)(=O)c1ccc(Cl)cc1)c1ccc(C(=O)OC)cc1 (stereo not drawn),Potency,[17],3.16 µM (active)
CCC/C=C(\CCC)C(NS(=O)(=O)c1ccc(Cl)cc1)c1ccccc1 (stereo not drawn),Potency,[17],2.51 µM (active)
COc1cc(/C=C\C(=O)CC(=O)/C=C\c2ccc(O)c(OC)c2)ccc1O,Potency,[16],15.8 µM (active)
COC(=O)[C@@]1(Cc2ccccc2)[C@H]2c3cc(C(=O)N4CCCC4)n(Cc4ccccn4)c3C[C@H]2CN1C(=O)c1ccccc1,Potency,[17],0.199 µM (active)
O=C(/C=C/c1ccc(O)c(O)c1)OC1C[C@](O)(C(=O)O)C[C@@H](O)[C@H]1O (stereo partly drawn),activation,[18],6.81% (inactive) and -6.91% (inactive)
same,max response,[3],3.46% and 31.4%
same,outcome,[4],inactive
same,max response,[7],6.31% and 0.0385%
same,outcome,[8],inactive
same,max response,[9],-7.31% and 4.34%
same,max response,[10],-11.4% (inactive) and -2.14% (inactive)
same,activity change % (negative = inhibition),[11],-9.6% (inactive) and 0.221% (inactive)
same,activation,[13],-1.07% (inactive) and -1.86% (inactive)
same,outcome,[15],inactive
CCC[C@@H]1C[C@@]1(CCC)C(NC(=O)c1ccccc1)c1cccc(Cl)c1 (stereo partly drawn),Potency,[16],3.16 µM (active)
COC(=O)[C@H](C)[C@H]1C[C@]1(C)[C@H](NC(=O)OCc1ccccc1)c1ccccc1,Potency,[17],2 µM (active)
CC1=C(\C=C/C(C)=C/C=C\C(C)=C\CO)C(C)(C)CCC1,Potency,[16],inactive
CCC/C=C(\CCC)C(NC(=O)c1ccc(C(F)(F)F)cc1)c1ccccc1 (stereo not drawn),Potency,[16],7.94 µM (active)
C[C@@H](C(=O)Nc1ccc2ccccc2c1)[C@H]1C[C@]1(C)[C@H](NS(=O)(=O)c1ccc(-c2ccccc2)cc1)c1ccccc1,Potency,[16],2 µM (active)
CCC/C=C(\CCC)C(NS(=O)(=O)c1cccs1)c1ccc(C(=O)OC)cc1 (stereo not drawn),Potency,[17],2 µM (active)
same,Potency,[16],6.31 µM (active)
Cc1cccc(O)c1C,Potency,[1],inactive
same,outcome,[2],inactive
same,activation,[18],5.02% (inactive)
same,Potency,[19],inactive
same,max response,[3],-7.79%
same,outcome,[4],inactive
same,Potency,[5],inactive
same,outcome,[6],inactive
same,max response,[7],-18.7%
same,outcome,[8],inactive
same,max response,[9],10.3%
same,max response,[10],20.3% (inactive)
same,activity change % (negative = inhibition),[11],4.76% (inactive)
same,activation,[13],-2.61% (inactive)
same,outcome,[14],inactive
same,outcome,[15],inactive
CCCC[C@@H]1C[C@H]1C(NC(=O)c1ccco1)c1ccc(Cl)cc1 (stereo partly drawn),Potency,[17],3.98 µM (active)
CCC/C=C(\CCC)C(NS(=O)(=O)c1ccc(C(F)(F)F)cc1)c1ccc(C(=O)OC)cc1 (stereo not drawn),Potency,[17],3.16 µM (active)

# From PubChem BioAssay (NCATS)
